Screening data deposited in PubChem BioAssay by National Center for Advancing Translational Sciences (NCATS).
Compounds with a hit are over-represented: about 2.4% of the library has one in this group of screens.
Pol beta inh – qHTS Assay for Inhibitors of DNA Polymerase Beta. Potency, µM (series often up to 114 µM), usual class: inhibitors. Pol beta primer extension/strand displacement, fluorescence kinetic. P06746. hit rate 1.3% among 340,000
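Preincubation: enzyme (10 nM) with compound, 15 min, RT. Reaction: substrate added to 50 nM final. Reads: 0 and 10 min. Analysis: normalized, Hill fit.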
POLH inh – qHTS for Inhibitors of Polymerase Eta | AID 588591, 2011 | DNA polymerase eta (Homo sapiens), Q9Y253 | hit rate 1.2% among 390,000 | recombinant Pol eta, fluorescent DNA replication assay | Potency, µM (top dose mostly 114 µM), usual class: inhibitors
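Fluorescent replication assay: 50 nM final substrate added after a 15 min room-temperature compound preincubation with 10 nM enzyme. Signal taken at 0 min and again at 10 min.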
POLK inh – qHTS for Inhibitors of Polymerase Kappa; DNA polymerase kappa (Homo sapiens), Q9UBT6; purified Pol kappa, fluorescent DNA synthesis assay, 10 min; Potency, µM (top dose mostly 107 µM), most hits filed as inhibitors; hit rate 0.53% among 400,000; AID 588579, 2011
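Enzyme at 10 nM met test compounds for 15 min at room temperature. Substrate addition (50 nM final) began the reaction, which was monitored by fluorescence at 0 and 10 min.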
Pol iota inh – qHTS for Inhibitors of Polymerase Iota. DNA polymerase iota (Homo sapiens), Q9UNA4. Pol iota fluorescent replication assay, 10 min. Potency, µM (titrated, usually from 115 µM), actives largely listed as inhibitors. hit rate 1% among 390,000
Target sequence (Q9UNA4 whole entry, looked up): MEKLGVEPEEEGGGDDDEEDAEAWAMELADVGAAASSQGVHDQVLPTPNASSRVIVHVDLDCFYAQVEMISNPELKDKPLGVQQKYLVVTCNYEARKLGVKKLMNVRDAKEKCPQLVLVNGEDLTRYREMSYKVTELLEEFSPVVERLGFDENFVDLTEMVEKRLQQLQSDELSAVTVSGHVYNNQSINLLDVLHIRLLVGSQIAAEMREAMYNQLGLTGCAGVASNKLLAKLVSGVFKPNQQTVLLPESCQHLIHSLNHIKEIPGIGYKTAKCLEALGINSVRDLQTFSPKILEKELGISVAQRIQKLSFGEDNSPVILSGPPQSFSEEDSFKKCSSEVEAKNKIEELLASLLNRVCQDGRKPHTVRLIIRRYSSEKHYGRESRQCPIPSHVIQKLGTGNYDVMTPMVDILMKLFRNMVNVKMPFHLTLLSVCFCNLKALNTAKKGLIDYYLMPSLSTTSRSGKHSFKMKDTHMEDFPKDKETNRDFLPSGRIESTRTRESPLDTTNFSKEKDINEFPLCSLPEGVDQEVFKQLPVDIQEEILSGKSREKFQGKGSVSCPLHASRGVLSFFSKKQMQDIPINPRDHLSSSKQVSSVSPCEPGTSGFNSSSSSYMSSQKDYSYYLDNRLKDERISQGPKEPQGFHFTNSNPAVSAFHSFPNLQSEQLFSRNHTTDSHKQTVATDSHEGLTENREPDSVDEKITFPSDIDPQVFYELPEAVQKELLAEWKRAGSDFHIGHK
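Fluorescent replication assay read twice, at 0 min and 10 min after adding 50 nM (final) substrate. Enzyme (10 nM) and compounds were first incubated 15 min at room temperature; enzyme-free buffer wells were negative controls.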
L3MBTL1 block – qHTS Assay for the Inhibitors of L3MBTL1; hit rate 0.66% among 230,000; Potency, µM (highest dose often 57.1 µM), hits mostly inhibitors; AlphaScreen L3MBTL1–H3K9me1 peptide binding; note: nearly all actives have a fitted effect of over 60% in size
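First, the protein-peptide complex forms for 30 min at room temperature (L3MBTL1 50 nM, biotinylated H3K9me1 peptide 75 nM). Next, compounds are pin-transferred and incubated 30 min. Finally, AlphaScreen beads are added and read after 30 min.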
PGK validate – qHTS for inhibitors of Phosphogylcerate Kinase: Hit Validation Screen; AID 686980, 2013; Potency, µM (doses to about 57.5 µM), most hits filed as inhibitors; hit rate 79% among 500; shares compounds with POLK inh; TbPGK coupled GAPDH assay, Kinase-Glo luminescence; note: nearly all actives have a fitted effect of over 65% in size
Pol iota confirm – qHTS for Inhibitors of Polymerase Iota: Confirmatory Assay for Cherry-picked Compounds; shares compounds with POLK inh; Pol iota primer extension, TAMRA/BHQ fluorescence; Potency, µM, usual class: inhibitors; hit rate 77% among 1,500; AID 720496, 2013
Numbers stand for hits; 0 = inactive; ? = inconclusive; - = no result shown; [ ] = remark or other dose. Calls come from the whole dose curve; as a rule, active = well fitted curve in the direction sought with a large enough effect; inconclusive = small, poorly fitted or top-dose-only effect, or another doubt; inactive = no such curve, though single readings can be large; an effect the other way counts as inactive or inconclusive.

SMILES	Pol beta inh	POLH inh	POLK inh	Pol iota inh	L3MBTL1 block	PGK validate	others
COc1ccc(-c2nn(C)c3sc(C(=O)NCCN(C)C)cc23)cc1OC	31.6µM	?	?	17.8µM	-	-	Pol iota confirm=?
COc1ccc2c(c1)c1c(c(=O)n(Cc3ccccc3)c(=O)n1Cc1cc(C)ccc1C)n2C	0	0	0	0	-	-
O=C(c1cc([N+](=O)[O-])ccc1Cl)N1CCN(c2ccccc2)CC1	0	0	0	0	0	-
CNCc1ccccc1Sc1ccc(O)c(O)c1	?	0	79.4µM	28.2µM	?	-	Pol iota confirm=75.2
NNc1ccc([N+](=O)[O-])c2[nH][nH]c(=O)c12	-	2µM	-	-	-	2.59µM
Cc1cc(NC(=O)c2cc(-c3ccccc3)on2)n(-c2ccccc2)n1	0	0	0	0	0	-
Cc1ccc(-c2cc3c(nn2)-c2ccccc2C3=O)cc1	0	?	0	0	-	5.8µM
Nc1nc(=S)c2n[nH]nc2[nH]1	-	-	0	0	-	-
O=c1[nH]c2ccc(Br)cc2c(=O)o1	-	0	-	-	-	-
C=C(C)C(=O)Nc1cccc(C2=NOC3(C2)C[C@@H](C(N)=O)N(C(=O)c2cc([N+](=O)[O-])cc([N+](=O)[O-])c2)C3)c1 (some centres not stated)	14.1µM	20µM	?	?	-	?
NC(=S)N/N=C/c1cccc(O)c1O	0	0	?	79.4µM	28.2µM	-	Pol iota confirm=67
Oc1ccc(CCNc2c3ccccc3nc3ccccc23)cc1O	7.08µM	?	?	39.8µM	0[2.29 µM]	-	Pol iota confirm=75.2
COc1ccc(-c2cc(C(=O)Oc3cccc(C)c3)c3ccccc3n2)cc1	0	0	0	0	-	-
COc1cccc(-c2nnc3sc(-c4ccco4)nn23)c1	0	0	0	0	0	-
Cc1occc1C(=O)N/N=C/c1ccc(N(C)C)cc1	0	0	0	0	0	10.3µM
CCN(CC)CCC(c1ccc(N(C)C)cc1)c1c(OC)cc(OC)c2c1OC(=O)CC2c1ccc(N(C)C)cc1 (configuration not stated)	-	-	0	0	-	-
O=c1c(OC2OC(CO)C(O)C(O)C2O)c(-c2ccc(O)c(O)c2)oc2cc(O)cc(O)c12 (configuration not stated)	0	?	17.8µM	25.1µM	?	?
Cc1occc1C(=O)N/N=C/C=C/c1ccc(N(C)C)cc1	0	0	0	0	-	-
COC(=O)c1nnn(CC(=O)Nc2ccc(Br)c(C)c2)c1N	?	0	0	0	-	-
COc1ccccc1CNC(=O)c1ccc(Cn2c(SCc3ccccc3)nc3cccnc32)cc1	0	0	0	0	-	-
C[C@@H]1O[C@@H](Oc2c(-c3cc(O)c(O)c(O)c3)oc3cc(O)cc(O)c3c2=O)[C@H](O)[C@H](O)[C@H]1O	?	?	1.68µM	50.1µM	?	-	Pol iota confirm=?
COc1ccccc1C(=O)Nc1nc2ccccc2[nH]1	0	0	0	0	-	5.8µM
CCCCn1c(N)c(-c2nc3ccccc3o2)c2c([N+](=O)[O-])nn(C)c(=O)c21	?	?	0	?	0	-	Pol iota confirm=42.3
Cc1ccccc1Cn1ccc(NC(=O)c2nn3cccnc3c2Cl)n1	0	0	0	0	0	-
O=C(Cn1ccn(-c2ccc(F)c(F)c2)c(=O)c1=O)c1ccc(F)cc1	?	0	0	0	-	-
SMILES	Pol beta inh	POLH inh	POLK inh	Pol iota inh	L3MBTL1 block	PGK validate	others
O=C1/C(=C\c2ccc(O)cc2)SC(=S)N1c1cccnc1	?	?	0	?	0	-	Pol iota confirm=?
O=C(c1cccc(Br)c1)N1CCCc2ccccc21	0	0	0	0	0	-
Cc1ccc(N2CC(NC(=O)C(=O)c3c[nH]c4ccccc34)CC2=O)cc1 (configuration not stated)	0	0	0	0	-	-
O=c1cc(-c2ccccc2O)oc2cc(O)ccc12	-	-	0	-	-	-
O=C(N/N=C/c1c(O)ccc2ccccc12)c1ccc(Br)o1	12.6µM	?	0	0	-	18.3µM
NS(=O)(=O)c1ccc(NC(=O)/C=C/c2ccco2)cc1	25.1µM	20µM	50.1µM	17.8µM	?	8.19µM
Cc1ccc(C(=O)OCC(=O)NCCc2ccc(S(N)(=O)=O)cc2)o1	-	?	0	0	0	-
O=C1C[C@H]2C=CCc3cccc(c32)CN1Cc1cccc(F)c1	-	-	0	0	-	-
CC(=O)c1cnc(N(C)C)s1	0	0	0	0	0	-
CNC(=O)c1ccc(NC(=O)COc2ccc(-c3nn(C)c(=O)c4ccccc34)cc2)cc1	0	0	0	0	-	-
COc1ccccc1NC(=O)Cc1coc2cc(C)ccc12	0	0	0	0	-	-
O=C(Nc1ccc(Cc2ccc(NC(=O)Nc3cccnc3)cc2)cc1)Nc1cccnc1	-	44.7µM	-	-	-	-	Pol iota confirm=?
CCC[C@H]1CN(c2ccccc2)C(=O)[C@@H]1CC(=O)Nc1ccc(Br)cc1	-	0	-	-	-	-
CCN(CC)c1ccc(NC(=O)c2cnn(-c3ccccc3)c2-n2cccc2)c(C)c1	0	0	0	0	-	-
O=c1c2ccccc2cnn1-c1nc2ccccc2[nH]1	0	0	0	0	0	5.8µM
O=C(CSc1nnc2scc(-c3ccccc3)n12)Nc1nsc(-c2ccccc2)n1	?	?	0	?	0	-	Pol iota confirm=37.7
COc1cc(/C=C(\C#N)C(=O)N2CCc3ccccc32)ccc1O	0	0	0	0	-	-
N#CC(C#N)=C(N)/C(C#N)=C/c1ccc2[nH]ccc2c1	-	-	0[19.4 µM]	-	-	-
COc1cc(/C=C2/SC(=S)N(Cc3ccccc3)C2=O)ccc1OS(C)(=O)=O	0	0	0	0	-	-
COc1ccccc1/C=C/C=C1N=C(/C=C/c2ccc(Cl)cc2)OC/1=O	?	0	0	0	0	-
Cc1ccc(-c2csc3nnc(SCC(=O)Nc4nsc(-c5ccccc5)n4)n23)cc1	0	0	0	0	-	-
CCN(CC)C(=O)CC(c1ccc(N(C)C)cc1)c1c(OC)cc(OC)c2ccc(=O)oc12 (configuration not stated)	0	0	0	?	-	-
CCCC[C@H](NC(=O)[C@@H]1CCCN1C(=O)[C@H]1CCCN1C(=O)[C@H](Cc1ccccc1)NC(=O)[C@@H](Cc1c[nH]c2ccccc12)NC(=O)[C@H](C)NC(=O)[C@H](CCCN=C(N)N)NC(=O)OC(C)(C)C)C(N)=O	-	-	0	-	-	-
Cc1cc(C)cc(NC(=O)c2ccc([N+](=O)[O-])o2)c1	0	0	0	0	0	-
Cc1oc(-c2ccccc2F)nc1CS(=O)CC(=O)NC(C)C (configuration not stated)	?	0	0	0	-	-
